Out of some 370,000 compounds screened, about 2,600 (0.7%) were called active. The sample holds actives, similar compounds and a random draw of the others, so the mix is not that of the screen. Values without a mark were called inactive.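 The calls were made as follows: active = inhibition above a per-plate cutoff, mean inhibition of test wells between control levels plus 3 SD (cut at about 38% in these data); inactive = the rest.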

For the test, the target named is COUP transcription factor 2 (Homo sapiens) (UniProt P24468). Nature of the test: COUP-TFII reporter suppression in human cells – cell-based, luciferase reporter, HEK293T, luminescence, primary screen (AID 686940).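 Also: cells cotransfected with COUP-TFII expression vector driving the NGFI-A reporter; 0% = median of COUP-TF2 test wells and 100% = reporter-only cells.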 As to conditions: HEK293T NGFI-A luciferase reporter, at 8.6 µM, active compounds read high.
Sequence of COUP transcription factor 2 (Homo sapiens) (P24468 whole entry, looked up): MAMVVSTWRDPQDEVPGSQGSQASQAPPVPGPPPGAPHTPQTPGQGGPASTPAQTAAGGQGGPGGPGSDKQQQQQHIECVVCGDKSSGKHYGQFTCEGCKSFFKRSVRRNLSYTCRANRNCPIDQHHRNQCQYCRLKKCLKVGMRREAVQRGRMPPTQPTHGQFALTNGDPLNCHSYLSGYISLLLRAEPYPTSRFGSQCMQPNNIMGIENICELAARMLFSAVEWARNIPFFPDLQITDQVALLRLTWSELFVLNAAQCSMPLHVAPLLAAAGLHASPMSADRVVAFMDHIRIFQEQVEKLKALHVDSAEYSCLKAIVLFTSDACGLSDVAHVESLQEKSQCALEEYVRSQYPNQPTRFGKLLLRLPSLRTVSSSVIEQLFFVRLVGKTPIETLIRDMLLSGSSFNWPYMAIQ
As to `CCn1c(SCC(C)=O)nc2sc3c(c2c1=O)CCCC3`, the inhibition is -12%. As for `CCOC(=O)[C@@]12CCC3=C1N(CCC3)C(=O)[C@H](CC(=O)N1CCN(C(=O)c3ccco3)CC1)C2`, the figure is 0.9%; as for `CN(C)S(=O)(=O)c1cccc(C(=O)N/N=C\c2ccco2)c1`, 2.18%; as for `O=C(COc1ccccc1)Nc1ccc(N2CCN(C(=O)c3cccs3)CC2)cc1`, -0.29%. As for `Cc1ccc(C)c(N2CCN(C(=O)CCCCCn3c(=S)[nH]c4ccc(N5CCOCC5)cc4c3=O)CC2)c1`, the figure is 44.7% (active); as for `COc1ccc(Cn2cc(COC(=O)N(C)Cc3ccccc3)nn2)cc1`, 3.65%. As for `N#Cc1ccc(OC[C@@H](O)CN2CCC(C(O)(c3ccccc3)c3ccccc3)CC2)c(F)c1`, the figure is -4.45%; as for `CC(C)(C)c1ccc(C(=O)Nc2cc(Cl)c(Br)cc2C(=O)O)cc1`, 7.25%; as for `COC(=O)[C@H](C(C)C)N(CCCc1cn(Cc2ccccc2)nn1)S(=O)(=O)c1ccc(F)cc1Br`, 9.49%. In the case of `O=C1NC[C@H](CCCCN2C[C@H](Cc3ccccc3)N(Cc3ccccc3)C(=O)C2=O)N(CCc2ccc(O)cc2)C1=O`, the inhibition was -7.95%. As for `CC(C)Nc1ncnc2c1ncn2[C@H]1CN(Cc2ccncc2)C[C@@H](CO)O1`, the inhibition was -8.36%. As for `COc1ccc(C(=O)OCCN(C)C2CN(Cc3cn(Cc4cccc(C)c4)nn3)S(=O)(=O)C2)cc1OC` (stereo unspecified), the figure is -14.5%; as for `CCOC(=O)C1CCN(C(=O)C(C)(C)NC(=O)Nc2ccccc2Cl)CC1`, 25.7%; as for `CN(c1cccc(NC(=O)c2ccc(CN3CCc4ccccc4C3)cc2)c1)S(C)(=O)=O`, 61.4% (active). As for `COC(=O)c1cc(S(=O)(=O)N2CCN(C(=O)C3CCCO3)CC2)cn1C` (stereo unspecified), the figure is -3.24%; as for `COC(=O)C1CN(CCc2ccccc2)CCS(=O)(=O)N1Cc1cccc(Cl)c1` (stereo unspecified), -5.31%. As for `CC(C)C(C#CC1CC1)N(Cc1ccc2c(c1)OCO2)C(N)=NC(=O)/C=C/c1cccc(C(F)(F)F)c1` (stereo unspecified), the figure is -0.2%. With `O=C(Nc1cccc(Cl)c1)OC1CC2CC1[C@H]1CCCCN1[C@H]2Cc1ccccc1` (stereo partly specified), the inhibition was 14.6%. For the molecule `CC(C)CNc1cccc2c1S(=O)(=O)N(Cc1cn(Cc3ccccc3C(F)(F)F)nn1)Cc1ccccc1O2`, the inhibition was 3.92%. As for `O=C(CSc1nc2ccccc2nc1N1CCCCC1)N1CCN(S(=O)(=O)c2cccc([N+](=O)[O-])c2)CC1`, the figure is -2.12%; as for `COc1ccc(/C=C2/SC(=O)N(CCCCCC(=O)Nc3ccccc3C(=O)O)C2=S)cc1`, 48% (active). Turning to `CCCCN1CCN(C(=O)c2ccc3c(c2)NC(=O)C(C)(C)O3)CC1`, the inhibition is -23.3%. As for `Cc1ccc(-n2c(SCC(=O)Nc3ccc(S(=O)(=O)Nc4nccs4)cc3)nnc2-c2cccnc2)cc1`, the figure is 8.88%; as for `CCCCc1c(-c2ccc(Cl)cc2)ncn1CCc1ccccc1OC`, 11.8%. As for `Cc1cc(C(=O)NC2CCCc3c2cnn3-c2cccc(C)c2C)c(C)o1` (stereo unspecified), the figure is 44.6% (active); as for `COc1cccc(-c2cc3nc(NCc4ccccc4OC)n(C)c(=O)c3s2)c1`, -9.04%.

Take `O=C(c1ccncc1)N1CC[C@H]2[C@H](CCCN2Cc2ccc(F)cc2)C1`: the inhibition is -20.6%. As for `CC(=O)Nc1cccc(NC(=O)c2ccc3c(c2)CCN3S(C)(=O)=O)c1`, the figure is -21%; as for `C=CCN1C(=O)[C@@H](CC(=O)NCC2CCCCC2)[C@]2(C(=O)OC)CCCCC=C12`, 2.77%. As for `CCCc1ccc(-c2csc(NC(=O)Cc3cccs3)n2)cc1`, the figure is 42.5% (active).

As to `Cc1ccc(CSc2nnc(SCC(=O)NN=Cc3cc(Br)ccc3F)s2)cc1`, the inhibition is -3.85%. In the case of `COc1ccc(CN2C/C(=C/c3ccccc3)N3C(=O)C[C@@H](c4ccccc4)N=C23)c(OC)c1`, the inhibition is 4.08%. In the case of `CN(Cc1cccnc1)C(=O)c1cc(COc2ccc3ncccc3c2)on1`, the inhibition was 64.7% (active).

Regarding `O=C1C=C(c2ccnc3cc(Cl)ccc23)C[C@@H](c2ccc3c(c2)OCO3)C1`, the inhibition was 56% (active).

On to `Cc1ccc(NC(=O)c2ccc(CSc3ncnc4nc[nH]c34)cc2)c(C)c1`, for which the inhibition was -6.98%. As for `O=C(Nc1cccc(S(=O)(=O)Nc2ccc(Cl)cc2)c1)c1ccc2c(c1)OCCO2`, the figure is 50.8% (active); as for `Cc1c(CCC(=O)N[C@@H](CC(C)C)C(=O)O)c(=O)oc2c(C)c3oc4c(c3cc12)CCCC4`, 6.96%; as for `CC(=O)O[C@@]1(C(C)=O)CCC2[C@H]3C=C(C)C4=CC(=O)CC[C@@]4(C)C3CC[C@]21C` (stereo partly specified), 3.66%. As for `COc1cc(C(=O)NCc2nnc(SCC(=O)Nc3nc4ccc(C)cc4s3)o2)cc(OC)c1OC`, the figure is -8.42%; as for `O=C(CSc1nc2c(c(=O)[nH]1)CCCC2)N1CCCCC1`, -26.3%; as for `CN(C)S(=O)(=O)c1ccc(C(=O)NCC(C)(C)N2CCOCC2)cc1`, 15.8%. In the case of `CCOC(=O)C1=C(CC)Nc2ccccc2N=C1N`, the inhibition was -4.65%. As to `CN(Cc1cccs1)C(=O)CN1C(=O)c2ccccc2S1(=O)=O`, the inhibition was -15.9%. As for `Cc1ccc(NC(=O)C(c2ccccc2)N2CCN(C(=O)c3ccco3)CC2)cc1` (stereo unspecified), the figure is 3.53%; as for `Cc1ccc(NC(=O)Nc2cc(C)nn2-c2ccccc2)cc1`, -17.6%; as for `FC(F)(F)c1cccc(Cn2ccc3ccc(-c4ccc5ccn(Cc6ccccc6)c5c4)cc32)c1`, 6.43%. As for `COc1cc(C(O)c2nc3ccccc3n2C)cc(OC)c1OC` (stereo unspecified), the figure is 10.1%; as for `COc1ccc(C(=O)Nc2nc(-c3ccc(S(=O)(=O)N4CCOCC4)cc3)cs2)cc1`, 70.8% (active).

On to `COc1cccc2c1C(=O)c1c(O)c3c(c(O)c1C2=O)CC(O)(C(C)=NNC(=O)c1ccc(Cl)c(Cl)c1)CC3OC1CC(N)C(O)C(C)O1` (stereo unspecified), for which the inhibition is 52.1% (active). In the case of `Cc1c(C)c2cc3c4c(oc3c(C)c2oc1=O)CCCC4`, the inhibition is -4.7%. As for `COCCn1c(SCC(=O)Nc2nc(C)cs2)nnc1C(C)C`, the inhibition is -1.64%. As for `Cc1cc2nnc(SCC(=O)N3CCN(c4ccccc4)CC3)n2c(N)n1`, the figure is 8.19%. As for `COCC(C)n1c(SCC(=O)NC2CCCCC2C)nc2ccccc2c1=O` (stereo unspecified), the figure is 1.47%; as for `c1coc(CNc2ncnc3ccccc23)c1`, 53.6% (active). As for `CCC[C@H]1C(=O)CC[C@@]23CCCN2C(=O)CCC[C@@H]13`, the figure is -13.2%; as for `O=C1C(=O)N(Cc2ccc(-c3ccsc3)cc2)c2ccc(OC(F)(F)F)cc21`, -43.7%. With `COc1ccc(OC)c(CNC(=O)Cn2nc(C)c3c(C)n(-c4ccc(C)cc4)nc3c2=O)c1`, the inhibition is 39.4% (active). As for `C=C(C)C1CC23C(=O)C4(C(=O)c5ccccc5)C[C@@]5(C)CCC(CC2C1(C)C)(C4=O)C35OC` (stereo partly specified), the figure is -4.41%; as for `O=C(C1CCN(S(=O)(=O)c2cccs2)CC1)N1CCCCCC1`, -11.4%; as for `CCCCn1c(SCC(=O)N2CCCC2=O)nc2cc(S(N)(=O)=O)ccc21`, -5.45%. As for `Cc1cc(C(=O)COC(=O)C2CC2)c(C)n1-c1ccc(F)cc1`, the figure is 56.4% (active). As for `CC(NC(=O)CCC(=O)N1CCN(S(=O)(=O)c2ccc(Cl)cc2)CC1)c1ccccc1` (stereo unspecified), the figure is -14.9%. For the molecule `COC(=O)C[C@@H]1CC[C@@H]2[C@@H](COc3ccc(NC(=O)Nc4ccc(F)c(F)c4)cc3C(=O)N2C)O1`, the inhibition is 4.71%. In the case of `Cn1nccc1C(=O)NC1CCCc2c1cnn2-c1ccc(F)cc1F` (stereo unspecified), the inhibition was 60.9% (active). As for `COc1ccc(NS(=O)(=O)c2cc(NC(=O)c3ccc(S(=O)(=O)N(C)C)cc3)ccc2N2CCOCC2)cc1`, the figure is 9.06%. As for `CN(CCc1ccccc1)C(=O)Cn1nc(-c2ccccc2)ccc1=O`, the figure is 2.95%; as for `O=C1CC(c2ccc3c(c2)OCO3)N=C2N(CC3CC3)C/C(=C/c3ccccc3)N12` (stereo unspecified), 20.7%. As for `CCC(C)[C@@H](C(=O)OC)N(CCc1cn(Cc2ccccc2)nn1)S(=O)(=O)c1ccccc1Br` (stereo partly specified), the figure is -9.93%; as for `C=CCN1[C@H](CC(C)C)COc2cccc(N3CCCC3)c2S1(=O)=O`, 14.6%; as for `CCOC(=O)[C@]12CCCC3=C1N(CCC3)C(=O)[C@@H](CC(=O)N1CCSCC1)C2`, -5.73%.

Regarding `O=C(CC(O)(C(F)(F)F)C(F)(F)F)Nc1ccc(Cl)c(Cl)c1`, the inhibition was 74.9% (active). As for `CCOC(=O)[C@]12CCCC=C1N(Cc1ccc(OC)cc1)C(=O)[C@@H]2CC(=O)NCc1cccs1`, the figure is 6.16%. As for `Cc1ccc(OCCCC(=O)N2CCOCC2)c(C)c1`, the figure is -6.33%; as for `Cc1ccc(S(=O)(=O)N(C)CC(=O)N2CCc3ccccc32)cc1`, -12.3%; as for `COc1ccc(-n2c(COc3ccc(C)cc3)nnc2SCC(=O)Nc2ccc(Oc3ccccc3)cc2)cc1`, 9.67%.

As to `O=C(NCc1ccc(Cl)cc1)C1CCCN(c2nc3ccccc3o2)C1` (stereo unspecified), the inhibition was 18.9%. As for `COc1cc(C(=O)Nc2cc(C(F)(F)F)ccc2N2CCOCC2)ccc1O`, the figure is -16.6%.

On to `CCOC(=O)C1(Cc2cccc(OC)c2)CCN(Cc2csc(C(C)=O)c2)CC1`, for which the inhibition is -6.31%. As for `OC[C@@H]1CN(Cc2cccs2)C[C@H](n2cnc3c(Nc4ccccc4)ncnc32)O1`, the figure is 10.6%; as for `COC(=O)[C@]1(C#N)CC(=O)N(CC2CCCCC2)[C@@H]1c1ccccc1`, -5.14%; as for `O=C(OC12CC3CC(CC(C3)C1)C2)c1ccc(NCc2cc(O)ccc2O)cc1`, 82.7% (active). As for `CC(=O)c1c(C)oc2ccc(NS(=O)(=O)c3ccccc3)cc12`, the figure is 21.9%. As for `COc1ccc(CNC(=O)COc2cccnc2[N+](=O)[O-])cc1`, the figure is 0.02%.

Regarding `CCn1c(=O)n2n(c1=O)[C@@]1(C=C3CCCC[C@H]32)N=C(NC(=O)c2ccccc2)N(Cc2ccccc2)[C@H]1Cc1ccccc1`, the inhibition was 22.3%. As for `CCCCn1c(SCc2ncc(-c3ccccc3)o2)nc2cc(S(N)(=O)=O)ccc21`, the figure is 47% (active); as for `O=S(=O)(c1ccc2c(c1)OCCCO2)N1CCN(S(=O)(=O)c2c(F)cccc2F)CC1`, 9.89%.

By inhibition is commonly meant the drop in the measured response relative to a control, in per cent.

These data come from PubChem BioAssay AID686940 (The Scripps Research Institute Molecular Screening Center, 2013).
